This passage reports growth inhibition results from PubChem BioAssay (NCI).

A short description of test [1]: NCI Yeast Anticancer Drug Screen. Data for the rad50 strain (AID 155).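 Also: 0% = growth of vehicle-only cultures of the same strain.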 The following applies: S. cerevisiae rad50 strain growth inhibition; at 50.0 µM; hits give high values. The essentials:
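Relative growth inhibition (compound vs vehicle) was measured in yeast with a defined repair-gene alteration.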

Test [2] is described as follows: NCI Yeast Anticancer Drug Screen. Data for the mec2-1 strain (AID 157). Particulars: S. cerevisiae mec2-1 strain, at 50.0 µM, hits give high values. The essentials:
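Strain: mec2-1 (DNA repair/cell cycle alteration). Compound exposure, then growth measured; inhibition expressed relative to vehicle.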

Test [3] is described as follows: NCI Yeast Anticancer Drug Screen. Data for the sgs1 mgt1 strain (AID 161).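 Also: 0% = growth of cultures given vehicle only.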 Particulars: S. cerevisiae sgs1 mgt1 strain, at 50.0 µM, hits give high values. The essentials:
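Mutant yeast exposed to compound; growth scored against vehicle-only wells.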

Test [4] is described as follows: NCI Yeast Anticancer Drug Screen. Data for the cln2 rad14 strain (AID 165).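 Also: 0% = growth equal to vehicle treated cultures.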 The following applies: S. cerevisiae cln2 rad14 strain, at 50.0 µM, hits give high values. The essentials:
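Compounds are applied to the cln2 rad14 yeast strain, and growth is then compared with that of vehicle-treated cultures to give inhibition.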

Test [5] is described as follows: NCI Yeast Anticancer Drug Screen. Data for the bub3 strain (AID 167). Particulars: S. cerevisiae bub3 mutant strain, at 50.0 µM, hits give high values. The essentials:
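Screening used yeast with an engineered genetic alteration affecting cell cycle control. Compound-exposed cultures were compared with vehicle cultures, and reduced growth was taken as inhibition.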

Test [6] can be described thus: NCI Yeast Anticancer Drug Screen. Data for the mlh1 rad18 strain (AID 175). Particulars: S. cerevisiae mlh1 rad18 strain growth inhibition; at 50.0 µM; hits give high values. The essentials:
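Read-out is yeast growth inhibition, calculated against vehicle-only controls. The compound was applied to a strain engineered with DNA damage repair alterations.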

Compounds without any hit were thinned out: in the full panel of roughly 79,000, 15% have a hit. Unmarked numbers belong to inactive results. The source made the active and inactive calls. Rule as the data show it: active = growth inhibition above about 70%; inactive = the rest. Where a SMILES comes first, the peptide text is derived from it. The star is where a group is joined. Bz = O=C(c1ccccc1)*; Bn = c1ccc(C*)cc1; βAla = NCCC(=O)O

As for `COc1cccc(NC(N)=O)c1`, the growth inhibition is -15.5% in test [1]; -14.2% in test [2]; -9.3% in test [3]; -9.5% in test [4]; -10.1% in test [5]; -19.4% in test [6].

As to `CN(C)Cc1cc(CN(C)C)cc(CN(C)C)c1`, the growth inhibition was 0.3% in test [1]; 15.8% in test [2]; 3.45% in test [3]; -22.9% in test [4]; -11.2% in test [5]; -19.8% in test [6].

For the molecule `CC(=O)CC(C)=Nc1ccc([N+](=O)[O-])cc1`, the growth inhibition was 1.75% in test [1]; -3.9% in test [2]; -6.7% in test [3]; -34.5% in test [4]; -16.6% in test [5]; 2.3% in test [6].

With `OC1(c2ccccc2)c2ccccc2NC2=NCCN21` (stereo not given), the growth inhibition in test [1] was -14.7%; in test [2], -12.4%; in test [3], -10.7%; in test [4], -10.5%; in test [5] it was -45.9%; in test [6], -16.9%.

For `CC12CCC(=O)C=C1CCC1C2C(=O)CC2(C)C1CCC2(O)C(=O)Cn1c(=O)[nH]cc(F)c1=O` (stereo not given), the growth inhibition in test [1] is 5.95%; in test [2], -5.8%; in test [3], 3.55%; in test [4], 5.65%; in test [5], -0.85%; in test [6], 2.3%.

On to `C#CC(OC(=O)NC(C(=O)OC)C(C)C)(c1ccccc1)c1ccccc1` (stereo not given), for which the growth inhibition in test [1] was 31.1%; in test [2] it was -10.3%; in test [3], 14.3%; in test [4], -4.85%; in test [5] it was 0.2%; in test [6] it was 7.55%.

`CCCCCCC(C(=O)OCC)(C(=O)OCC)c1ccccc1`: the growth inhibition in test [1] is -10.8%; in test [2] it was -16.1%; in test [3], 1.15%; in test [4] it was -31.1%; in test [5] it was 37.9%; in test [6], -6.2%.

`COC1=C(OC)C(=O)C(COC2CCCCO2)=CC1=O` (stereo not given): the growth inhibition in test [1] was -4.9%; in test [2] it was -1.45%; in test [3], 8.75%; in test [4], 87.5% (active); in test [5], 10.6%; in test [6], -6.65%.

Regarding `O=C1CN(CCN2CCCCC2)CC(=O)N2Cc3ccccc3CN12`, the growth inhibition was -10.1% in test [1]; 2.85% in test [2]; 12.1% in test [3]; -1.55% in test [4]; 7.8% in test [5]; 14.2% in test [6].

As to `CC(=O)c1cc2c(cc1C(C)C)C(C)(C)C(C)CC2(C)C` (stereo not given), the growth inhibition in test [1] was -19.6%; in test [2], -19.2%; in test [3], 13.8%; in test [4], 29.4%; in test [5], -41.9%; in test [6], 17.4%.

Consider `COc1ccc(C(=O)Nc2c(N)ncnc2N)cc1`, for which the growth inhibition is 16.8% in test [1]; 73.7% (active) in test [2]; 35.1% in test [3]; -3.6% in test [4]; 16.5% in test [5]; 15.1% in test [6].

On to `CN1CNC(=S)NC1`, for which the growth inhibition was 10.2% in test [1]; -7.85% in test [2]; 11% in test [3]; 17.6% in test [4]; 20.9% in test [5]; 15.2% in test [6].

On to `COc1cccc2c1N=c1c(Cl)c3c(c(Cl)c1O2)=Nc1c(OC)cccc1O3`, for which the growth inhibition in test [1] is -17.9%; in test [2], -1.45%; in test [3] it was -0.25%; in test [4], -13.9%; in test [5], -8.5%; in test [6], -20.4%.

Regarding `CC1=CC(=O)N2[C@H](OC[C@@H]2C(C)C)O1`, the growth inhibition in test [1] was 6.4%; in test [2], -2.35%; in test [3], 2.15%; in test [4] it was 14.7%; in test [5], -20.2%; in test [6] it was 9.5%.

With `N#Cc1cccc(NC(=O)c2ccc(C(=O)O)c(C(=O)c3ccc(C(=O)O)c(C(=O)Nc4cccc(C#N)c4)c3)c2)c1`, the growth inhibition is -18.6% in test [1]; -9.7% in test [2]; -19% in test [3]; 8.35% in test [4]; 2% in test [5]; -20.8% in test [6].

As for `OCCN(CCO)c1ccc2c(c1)Cc1cc(Br)ccc1-2`, the growth inhibition in test [1] is 1.25%; in test [2], 6%; in test [3], -4.35%; in test [4], -2.7%; in test [5] it was 22.5%; in test [6], 5.15%.

Take `COC(=O)C(CSCc1ccccc1)NC(=O)C(CSCc1ccccc1)NC(=O)CCNC(=O)c1ccccc1` (stereo not given) ({Bz-βAla}-Cys(Bn)-Cys(Bn)-OMe; configuration not given here): the growth inhibition in test [1] was 13.9%; in test [2] it was -5.05%; in test [3] it was 2.1%; in test [4], 30.1%; in test [5], -0.9%; in test [6], 9.05%.

For `CCOC(=O)C1=C(C)N(NC(N)=O)C2(O)CCCC(=O)C12C` (stereo not given), the growth inhibition in test [1] is 5.35%; in test [2] it was -0.45%; in test [3] it was 0.65%; in test [4] it was -52.2%; in test [5], -3.8%; in test [6], 2.2%.

In the case of `COc1cc(O)c2c(=O)c(OC)c(-c3ccc4c(c3)OCO4)oc2c1`, the growth inhibition was 4.6% in test [1]; 6.2% in test [2]; -9.85% in test [3]; 2.35% in test [4]; -24.2% in test [5]; -44.4% in test [6].

Turning to `Cc1c(-c2nnc(-c3ccccc3)o2)c(=O)n(-c2ccccc2)n1C`, the growth inhibition is -7.3% in test [1]; -6.6% in test [2]; -30.2% in test [3]; -27.1% in test [4]; -26.1% in test [5]; -21.6% in test [6].
